Assay outcomes: PubChem, National Center for Advancing Translational Sciences (NCATS)
Hits are enriched below; roughly 8% of the tested compounds scored in any of these assays.
Lassa entry – inhibitors of Lassa virus binding or entry into cells | Potency, µM (highest dose often 49.2 µM), without a hit: top-dose activity change, negative = inhibition, usual class: inhibitors | Lassa virus pseudotyped entry inhibition, cell-based qHTS | AID 720533 | 18,000 compounds, 4.1% hits
Marburg entry – Marburg virus entry inhibition | AID 720532 | Marburg virus pseudotype entry/binding inhibition, cell-based | 18,000 compounds, 6.5% hits | Potency, µM (doses to about 49.2 µM), for the others: at the highest dose activity change, negative = inhibition, hits mostly inhibitors
* marks the source's active call; other numbers are inactive results; u = inconclusive; x = no result given; ! = not active in a repeat; [ ] = another dose, or the depositor's remark. Calls follow the shape of the full dose curve; tested in HEK293 cells. % is scaled to controls: 0 for no effect and ±100 for the full control effect; potency is read from the fitted curve at half-maximal effect.

SMILES | Lassa entry | Marburg entry
CC(C)=CCCC1(C)C=Cc2c(O)c3c(c(CC=C(C)C)c2O1)OC12C(=CC4CC1C(C)(C)OC2(C/C=C(/C)C(=O)O)C4=O)C3=O (stereo not given) | 5.01µM* | 2.82µM*
COC(=O)Nc1nc2ccc(Oc3ccc(NC(=O)Nc4cc(C(F)(F)F)ccc4F)cc3)cc2s1 | 6.2% | u
CC(C)C[C@H]1C(=O)N2CCC[C@@H]2[C@]2(O)O[C@](NC(=O)[C@H]3C=C4c5cccc6[nH]c(Br)c(c56)C[C@H]4N(C)C3)(C(C)C)C(=O)N12 | -6.3%[17.8 µM] | 5.1%[17.8 µM]
Cc1ccc2c(c1)C1(CCN(CCc3nc(-c4ccccc4)oc3C)CC1)OC(=O)N2 | 12.6µM* | u
C(=C\c1nc(-c2ccccc2)oc1Nc1ccc2ccccc2c1)/c1ccccc1 | 6.5% | 29.1%
COC(=O)C1=C(C)N(Cc2ccccc2)C(=NCc2ccccc2)NC1c1ccccc1 (stereo not given) | 29.5%[8.59 µM] | u
CC[C@@]1(O)C[C@H](O[C@H]2C[C@H](N(C)C)[C@H](O[C@H]3C[C@H](O)[C@H](O[C@H]4CCC(=O)[C@H](C)O4)[C@H](C)O3)[C@H](C)O2)c2c(cc3c(c2O)C(=O)c2c(O)cccc2C3=O)[C@H]1C(=O)OC | 8.91µM* | u
CCCCCC(=O)N1C[C@H](O)[C@@H](n2cc(C3CC3)nn2)C[C@H]1c1ccc(OC)cc1 | 8.2% | 12.9%
COC(=O)C1C2CC(C)C(c3ccccc32)N1C(=O)C(F)(F)F (stereo not given) | -9.3%[8.59 µM] | u
CC[C@H](C)[C@@H]1O[C@]2(CC[C@@H]1C)C[C@H]1C[C@H](CC=C(C)[C@@H](O[C@@H]3C[C@H](OC)[C@H](O[C@@H]4C[C@H](OC)[C@H](O)[C@H](C)O4)[C@H](C)O3)[C@@H](C)C=CC=C3CO[C@@H]4[C@@H](O)C(C)=C[C@@H](C(=O)O1)[C@]34O)O2 | -17.3%[17.8 µM] | u
O=C(Cc1ccc(Cl)c(Cl)c1)N1CCCCC1CN1CCCC1 (stereo not given) | u | 7.94µM*
CC(=O)OC[C@H]1O[C@@H](ON=C[C@@H](C)[C@H](OCc2ccccc2)C(C)C)[C@@H](OC(C)=O)[C@@H](OC(C)=O)[C@@H]1OC(C)=O | x | 43.0%[8.59 µM]
S=c1nc[nH]c2nc[nH]c12 | 14.1µM* | 12.6µM*
CNCCCCOc1ccccc1Cc1ccccc1 | u | 7.08µM*
CCN1C(=O)[C@@H]2[C@H]3[C@H](O)[C@H](O)CC(=NO[C@@H]4O[C@H](COC(C)=O)[C@@H](OC(C)=O)[C@H](OC(C)=O)[C@@H]4OC(C)=O)[C@@H]3CC[C@H]2C1=O | 4.6%[8.59 µM] | 12.1%[8.59 µM]
O=S(=O)(O)c1ccc2nc(-c3ccccc3)[nH]c2c1 | u | -1.3%
CC(=O)OC[C@H]1O[C@@H](ON=C2C[C@@H](O)[C@@H](O)[C@@H]3[C@H]4C(=O)N(Cc5ccccc5)C(=O)[C@@H]4CC[C@@H]23)[C@H](OC(C)=O)[C@@H](OC(C)=O)[C@H]1OC(C)=O | 21.2%[8.59 µM] | -9.1%[8.59 µM]
CCOC(=O)NN=C1C[C@@H](O)[C@@H](O)[C@@H]2[C@H]3C(=O)N([C@@H](C)c4ccccc4)C(=O)[C@@H]3CC[C@@H]12 | -23.7%[8.59 µM] | -22.4%[8.59 µM]
C=CCN=C1N[C@@H](c2ccccc2)[C@H](C(=O)OC)[C@@H](C)N1CC | 4.7%[8.59 µM] | -24.9%[8.59 µM]
CC[C@]1(c2ncc[nH]2)Cc2ccccc2O1 | 4.0% | -18.5%
O=C(O)c1cc2ccccc2[nH]1 | -0.1% | 3.5%
CN1C[C@H](C(=O)N[C@]2(C)O[C@@]3(O)[C@@H]4CCCN4C(=O)[C@H](Cc4ccccc4)N3C2=O)C=C2c3cccc4[nH]cc(c34)C[C@H]21 | -23.7% | -11.3%
COC(=O)CC=C1c2ccccc2OC[C@@H](OC)[C@H]1C | -25.0%[8.59 µM] | 2.4%[8.59 µM]
C[C@]12CC[C@@H]3c4ccc(O)cc4C[C@@H](CCCCCCCCCS(=O)CCCC(F)(F)C(F)(F)F)[C@H]3[C@@H]1CC[C@@H]2O (stereo not given in full) | 6.31µM* | -14.2%
CCCNC(=O)OC[C@H]1O[C@H](CCON=C2[C@H]3CCn4c(=O)n(-c5ccccc5)c(=O)n4[C@@H]3[C@H](O)[C@@H]3O[C@H]23)C=C[C@H]1Oc1ccc(OC)cc1 | -12.1%[8.59 µM] | 32.5%[8.59 µM]
SMILES | Lassa entry | Marburg entry
C[C@H]1CC[C@H]2C(=O)N(Cc3ccccc3)C[C@@H](O)CN2[C@H]1c1ccc(Br)cc1 | 7.1%[8.59 µM] | -33.0%[8.59 µM]
C=C(C)C(O)C=Cc1ccc(C(F)(F)F)cc1 (stereo not given) | 47.3%[8.59 µM] | u
O=C1C2CC3CC1CC(O)(C3)C2 | 3.9% | 10.5%
CN(C)CCOc1ccc(-c2cc(-c3ccc4c(c3)CCC4=NO)c(-c3ccncc3)o2)cc1 | x | 1.99µM*
CC(C)CCON=O | -6.0% | -22.8%
CC[C@@]1(O)C(=O)OCc2c1cc1n(c2=O)Cc2cc3ccccc3nc2-1 | u | 2.24µM*
O=C(c1ccc(Nc2nccc(-c3cc4ccccc4s3)n2)cc1)N1CCC(N2CCCC2)CC1 | u | 2.24µM*
CC1(C)CC(=O)C2=C(C1)O[C@@]1(CCCCN3C(=O)c4ccccc4C3=O)Cc3ccccc3[C@H]2O1 | -14.7%[8.59 µM] | 10.7%[8.59 µM]
CC(=O)OC1CC(OC(C)=O)[C@]2(C)C(CC(=O)[C@]3(C)C2CC[C@@]2(C)C(c4ccoc4)OC(=O)C4O[C@@]423)C1(C)C (stereo not given in full) | -16.7% | 5.1%
C[C@@H]1C[C@H]2[C@@H](Cc3ccccc3)C(=O)N3[C@@H](C[C@@H](C)[C@@H]3c3ccccc3)[C@@H](Cc3ccccc3)C(=O)N2[C@H]1c1ccccc1 | -15.0%[8.59 µM] | u
N#C[C@@H]1C[C@@H]2C[C@@H]2N1C(=O)[C@@H](N)C12CC3CC(CC(O)(C3)C1)C2 | -0.7% | 0.6%
CC(C)(C)[Si](C)(C)OCCC[C@@H]1C[C@H]2C=CCOP(=O)(O1)O2 | -2.4% | 14.2%
C=CC[C@@H]1C=C[C@H](ON=C2c3cc(OC)ccc3O[C@H](c3cccc(OC)c3)[C@@H]2O)[C@H](CO)O1 | -3.8%[8.59 µM] | -4.8%[8.59 µM]
COC(=O)CC=C[C@@H](C)[C@H](O)c1ccccc1Br | -19.4%[8.59 µM] | -21.6%[8.59 µM]
CCOC(=O)CN1C(=O)[C@]2(O[C@H](C)CC3=CCCC32)c2c(Br)cccc21 (stereo not given in full) | -7.3%[8.59 µM] | u
COCCN1C(=O)NC(c2ccc(Br)cc2)C(C(=O)OC)=C1C (stereo not given) | -25.5%[8.59 µM] | -8.1%[8.59 µM]
CC[C@@H](C(=O)[C@@H](C)[C@@H](O)[C@H](C)[C@@H]1O[C@@H]([C@@H](CC)C(=O)O)CC[C@@H]1C)[C@H]1O[C@]2(C=C[C@@H](O)[C@]3(CC[C@@](C)([C@H]4CC[C@](O)(CC)[C@H](C)O4)O3)O2)[C@H](C)C[C@@H]1C | 3.16µM* | -78.8%
CN(c1ccc(NC(=O)NCCN2CCOCC2)cc1)c1ccnc(Nc2ccc(CS(C)(=O)=O)cc2)n1 | 71.6% | -13.4%
O=S1(=O)CCSCCN1Cc1ccccc1Br | 23.5% | 19.0%
c1ccc2c(c1)OC[C@@H](C1=NCCN1)O2 | u | 11.2µM*
CC12C(=O)OC(=O)C1(C)C1CCC2O1 (stereo not given) | 2.82µM* | 3.55µM*
COc1ccc2c(c1)-c1nc(-n3ncc(C(=O)NCC4CCCN(C)C4)c3C3CC3)ncc1CC2 (stereo not given) | 0.2% | u
CCN(CC)CCOC(=O)C1(c2ccc([N+](=O)[O-])cc2)CCCC1 | 2.3% | u
C#CC1(O)C(OC)=CC2C(=O)C1C(c1ccccc1)C2C (stereo not given) | x | -3.5%[8.59 µM]
O=c1cc(-c2ccc(O)cc2)oc2cc(O)c([C@@H]3O[C@H](CO)[C@@H](O)[C@H](O)[C@H]3O)c(O)c12 | -7.2% | 10.0%
O=C(OCc1cn([C@H]2CN(C(=O)C3CCCCC3)[C@@H](c3ccc(Cl)cc3)C[C@H]2O)nn1)c1ccccc1 | -15.7% | -39.6%
OCc1cc(C(O)CNCCCCCCOCCCCc2ccccc2)ccc1O (stereo not given) | u | 15.8µM*
COC(=O)C1=C(C)NC(C)=C(C(=O)OC(C)(C)CN(C)CCC(c2ccccc2)c2ccccc2)C1c1cccc([N+](=O)[O-])c1 (stereo not given) | 12.6µM* | u
